These compounds were tested against Tyrosine-protein kinase Yes (Homo sapiens) (UniProt P07947). Conditions: at 1 µM.
Sequence of Tyrosine-protein kinase Yes (Homo sapiens) (P07947 2-543 limits assumed): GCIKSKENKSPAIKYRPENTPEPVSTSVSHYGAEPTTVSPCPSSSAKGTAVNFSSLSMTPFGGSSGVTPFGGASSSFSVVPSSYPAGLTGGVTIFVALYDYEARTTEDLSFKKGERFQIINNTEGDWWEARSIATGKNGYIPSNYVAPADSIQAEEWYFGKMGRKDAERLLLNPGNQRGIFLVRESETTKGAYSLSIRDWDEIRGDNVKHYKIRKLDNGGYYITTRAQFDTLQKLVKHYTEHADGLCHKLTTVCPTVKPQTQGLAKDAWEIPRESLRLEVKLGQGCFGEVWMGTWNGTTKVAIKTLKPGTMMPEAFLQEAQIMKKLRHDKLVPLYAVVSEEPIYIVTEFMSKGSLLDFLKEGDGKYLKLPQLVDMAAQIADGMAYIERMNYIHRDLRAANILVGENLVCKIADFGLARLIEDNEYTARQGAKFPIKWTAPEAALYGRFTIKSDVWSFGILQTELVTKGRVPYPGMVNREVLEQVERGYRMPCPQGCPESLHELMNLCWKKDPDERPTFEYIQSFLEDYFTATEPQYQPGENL

Row | Compound | inhibition [%]
1 | CC(C)(CO)CNC(=O)c1ccc2c(c1)/C(=N/Nc1ccc(S(N)(=O)=O)cc1)C(=O)N2 | 16.9
2 | COc1ccc2[nH]c3c4[nH]c5ccc(OC)cc5c4c4c(c3c2c1)C(=O)NC4=O | 33.5
3 | COc1ccc(-c2nn3ncccc3c2-c2ccnc(Nc3ccc4c(c3)OCCO4)n2)cc1 | 95.8
4 | NS(=O)(=O)c1ccc(N/N=C2\C(=O)Nc3ccc4ncccc4c32)cc1 | 48.2
5 | CCc1nn2ncccc2c1-c1ccnc(NC2CC2)n1 | 6.6
6 | CCNC(=O)O[C@H]1CN[C@H](C#Cc2cc3ncnc(Nc4ccc(OCc5cccc(F)c5)c(Cl)c4)c3s2)C1 | -0.6
7 | O=C(Nc1n[nH]c2cc(-c3ccc(F)cc3)ccc12)C1CC1 | 6.64
8 | CN1CCC(n2cnc(-c3ccc(F)cc3)c2-c2ccnc(Nc3ccccc3)n2)CC1 | 42.3
9 | COc1cc(N2CCN(C(C)C)CC2)ccc1Nc1nc(Nc2ccc(F)cc2C(N)=O)c2cc[nH]c2n1 | 7.33
10 | CCn1cc(-c2ccnc3[nH]ccc23)c(-c2cccc(NC(=O)Nc3ccc(OCc4ccccc4)cc3)c2)n1 | 24.8
11 | CC(=O)NCc1cccc(C#Cc2cncnc2Nc2ccc(OCc3cccc(F)c3)c(Cl)c2)c1 | 6.04
12 | CCCN1CCC(c2ccc(Nc3nc(Nc4cc(F)ccc4C(N)=O)c4cc[nH]c4n3)c(OC)c2)CC1 | 19.3
13 | CN1CCC(n2cnc(-c3ccc(F)cc3)c2-c2ccnc(N)n2)CC1 | 13.4
14 | CC1=C(C(=O)Nc2cc(Cl)c3[nH]ncc3c2)C(c2ccc(C(F)(F)F)cc2)CC(=O)N1 (stereo not drawn) | 27.4
15 | Fc1ccc(-c2nn3ncccc3c2-c2ccnc(Nc3ccc4c(c3)OCCO4)n2)cc1 | 96.6
16 | Cc1cccc2c1NC(=O)/C2=N\Nc1ccc(S(N)(=O)=O)cc1 | -0.24
17 | Nc1nc(-c2ccc(F)cc2)c(-c2ccc3ncccc3n2)s1 | 37.8

Each compound was assayed against T1, Tyrosine-protein kinase ZAP-70 (Homo sapiens) (UniProt P43403). Conditions: at 0.1 µM.
T1 sequence (whole entry): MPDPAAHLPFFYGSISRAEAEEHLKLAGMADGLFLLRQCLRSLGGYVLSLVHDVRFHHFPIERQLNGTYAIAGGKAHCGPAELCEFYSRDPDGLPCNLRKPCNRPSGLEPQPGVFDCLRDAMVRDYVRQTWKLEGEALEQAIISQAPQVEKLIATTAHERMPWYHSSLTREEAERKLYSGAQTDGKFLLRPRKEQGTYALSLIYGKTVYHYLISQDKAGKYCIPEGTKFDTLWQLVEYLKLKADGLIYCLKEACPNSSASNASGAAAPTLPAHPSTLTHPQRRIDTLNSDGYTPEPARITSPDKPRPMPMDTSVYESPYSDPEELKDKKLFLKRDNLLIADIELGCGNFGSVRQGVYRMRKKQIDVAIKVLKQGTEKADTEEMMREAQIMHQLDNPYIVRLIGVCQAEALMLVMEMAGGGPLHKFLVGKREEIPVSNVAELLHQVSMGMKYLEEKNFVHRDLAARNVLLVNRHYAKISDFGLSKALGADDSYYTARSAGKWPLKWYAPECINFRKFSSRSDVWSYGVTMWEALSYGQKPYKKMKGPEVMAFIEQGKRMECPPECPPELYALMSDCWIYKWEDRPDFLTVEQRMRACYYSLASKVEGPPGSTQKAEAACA

Row | Compound | inhibition [%]
18 | COc1ccc(-c2cc3c(N)ncnc3o2)cc1 | -2.99
19 | COc1cccc(-n2ncc3c(N/N=C/c4ccc(F)cc4)ncnc32)c1 | 2.73
20 | Nc1ncc(-c2cccc(S(N)(=O)=O)c2)c2scc(-c3ccc(F)c(Cl)c3)c12 | 1.28
21 | COc1cccc(-c2c[nH]c3c(N/N=C/c4ccncc4)ncnc23)c1 | 1.26
22 | CN(C)CCOc1ccc(-c2nc(-c3ccncc3)c(-c3ccc4c(c3)CC/C4=N\O)[nH]2)cc1 | -1.98
23 | Clc1ccc(-c2nn3ncccc3c2-c2ccnc(Nc3ccccc3)n2)cc1 | 0.2
24 | CCN1CCC(CC(=O)Nc2n[nH]c3nnc(-c4cccc(F)c4F)cc23)CC1 | -0.89
25 | NS(=O)(=O)c1ccc(Nc2ncc(-c3ccccc3)o2)cc1 | 2.88
26 | Fc1cccc(COc2ccc(Nc3ncnc4sc(-c5ccco5)cc34)cc2Cl)c1 | 0.85
27 | c1cc(-c2cnn3nc(N4CCOCC4)ccc23)nc(NC2CC2)n1 | -5.37
28 | Nc1nc(-c2cccc(Cl)c2)c(-c2ccc3ncccc3n2)s1 | 4.31
29 | COc1ccc(-c2oc3ncnc(N)c3c2-c2ccc(NC(=O)Nc3cc(C(F)(F)F)ccc3F)cc2)cc1 | 0.23
30 | Cc1ccc(O)cc1Nc1ccnc2cc(-c3ccccn3)ccc12 | 0.52
31 | Fc1ccc(-c2nn3ccccc3c2-c2ccncc2)cc1 | 0.73
32 | Cc1ccc2c(-c3ccnc(Nc4ccccc4)n3)c(-c3ccc(F)cc3)nn2n1 | 2.85
33 | COC(=O)c1sc(-n2cnc3cc(OC)c(OC)cc32)cc1OCc1ccccc1C(F)(F)F | 1.17

Row | Compound | inhibition [%]
34 | CC(C)(CO)CNC(=O)c1ccc2c(c1)/C(=N/Nc1ccc(S(N)(=O)=O)cc1)C(=O)N2 | -3.15
35 | COc1ccc2[nH]c3c4[nH]c5ccc(OC)cc5c4c4c(c3c2c1)C(=O)NC4=O | 2.68
36 | NS(=O)(=O)c1ccc(N/N=C2\C(=O)Nc3ccc4ncccc4c32)cc1 | 3.49
37 | CCc1nn2ncccc2c1-c1ccnc(NC2CC2)n1 | 1.02
38 | CCNC(=O)O[C@H]1CN[C@H](C#Cc2cc3ncnc(Nc4ccc(OCc5cccc(F)c5)c(Cl)c4)c3s2)C1 | -3.39
39 | O=C(Nc1n[nH]c2cc(-c3ccc(F)cc3)ccc12)C1CC1 | 1.71
40 | CN1CCC(n2cnc(-c3ccc(F)cc3)c2-c2ccnc(Nc3ccccc3)n2)CC1 | 1.81
41 | COc1cc(N2CCN(C(C)C)CC2)ccc1Nc1nc(Nc2ccc(F)cc2C(N)=O)c2cc[nH]c2n1 | 6.3
42 | CCn1cc(-c2ccnc3[nH]ccc23)c(-c2cccc(NC(=O)Nc3ccc(OCc4ccccc4)cc3)c2)n1 | -0.61
43 | CC(=O)NCc1cccc(C#Cc2cncnc2Nc2ccc(OCc3cccc(F)c3)c(Cl)c2)c1 | -1.79
44 | CN1CCC(n2cnc(-c3ccc(F)cc3)c2-c2ccnc(N)n2)CC1 | 1.2
45 | CC1=C(C(=O)Nc2cc(Cl)c3[nH]ncc3c2)C(c2ccc(C(F)(F)F)cc2)CC(=O)N1 (stereo not drawn) | 3.23
46 | Fc1ccc(-c2nn3ncccc3c2-c2ccnc(Nc3ccc4c(c3)OCCO4)n2)cc1 | 3.1
47 | Cc1cccc2c1NC(=O)/C2=N\Nc1ccc(S(N)(=O)=O)cc1 | 2.59
48 | Nc1nc(-c2ccc(F)cc2)c(-c2ccc3ncccc3n2)s1 | 1.91

Reference: ChEMBL document CHEMBL1961873, “Compounds: GSK PKIS; Assays: Nanosyn kinase panel” (2012)
